Structures are written as SMILES. Where “and” joins values, the source holds several entries; their conditions need not be identical. Equal entries are not always repeated. A number with no mark means an inactive call. Results filed as inconclusive are left out. Calls of active or inactive are those of the source. Unless noted, calls follow the shape of the dose curve; as a rule, active = well fitted curve in the direction sought with a large enough effect; inconclusive = small, poorly fitted or top-dose-only effect, or another doubt; inactive = no such curve, though single readings can be large; an effect the other way counts as inactive or inconclusive.

Experiment [1] can be described thus: Cell Viability - BJ (AID 421; calls by dose curve;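 also: potency is read from the fitted curve at half-maximal effect; cells exposed to compound for 40 hours at 37 °C before readout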). The following applies: BJ fibroblast viability, qHTS. In short, it runs like this:
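Cytotoxicity in human BJ foreskin fibroblasts is scored as loss of cellular ATP after a 40-hour exposure, measured by luciferase luminescence. Controls are DMSO and 100 uM tamoxifen.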
In general terms: Quantitative high-throughput screening tests each substance at several concentrations.

Experiment [2] is described as follows: Cellular Toxicity (caspase-3) HepG2 (AID 654).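 Also: cells exposed to compound for 16 hours before reading; 0% = DMSO alone and 100% = caspase signal from 100 µM tamoxifen.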 The following applies: HepG2 caspase-3 activation, luminescence, 0% = DMSO only, 100% = tamoxifen; series mostly up to 92.2 µM. In short, it runs like this: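 qHTS, HepG2, 1500 cells/well, complete medium; cpd 16 h 37 °C; Caspase-Glo 3/7, 20 min RT; lum. Norm: DMSO vs 100 uM tamoxifen; AC50 Hill fit.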
A short description of experiment [3]: Cellular Toxicity (caspase-3) BJ (AID 658).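 Also: cells exposed to compound for 16 hours.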 The conditions noted are these: BJ fibroblasts, luminescence, normalized: DMSO 0%, staurosporine 100%; series mostly up to 91.7 µM. The essentials:
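Readout: Caspase-Glo 3/7 luminescence increase in BJ cells after 16 hr treatment at 37 °C. Staurosporine and tamoxifen served as positive controls; AC50 values came from Hill modelling of data normalized to DMSO and 10 uM staurosporine.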

Experiment [4] is described as follows: Cellular Toxicity (caspase-3) MRC-5 (AID 659). The conditions noted are these: MRC-5 cells, luminescence, normalized: DMSO 0%, 10 µM staurosporine 100%; series mostly up to 91.7 µM. In short, it runs like this:
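Concentration-dependent caspase 3/7 activation is measured in human normal lung fibroblasts (MRC-5) following 16-hour treatment. AC50 values come from standard Hill-equation modeling of luminescence normalized to DMSO and 10 uM staurosporine.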

A short description of experiment [5]: Cellular Toxicity (caspase-3) Hek293 (AID 664).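 Also: cells exposed to compound for 16 h at 37 °C before readout.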 The following applies: HEK293 caspase-3 activation, DMSO = 0%, 100 µM tamoxifen = 100%; at 92.2 µM (top of the series). The essentials: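 Activation of caspase-3/7 is measured as increased luminescence from cleaved peptide-aminoluciferin substrate in HEK293 cells treated 16 hours at 37 °C. AC50 values come from Hill-equation fits of concentration-response data.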

The nature of experiment [6]: Cellular Toxicity (caspase-3) N2a (AID 665).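 Also: compound exposure lasted 16 h at 37 °C before readout.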 The following applies: N2a cells, luminescence, normalized: DMSO 0%, 10 µM staurosporine 100%; series mostly up to 92.2 µM. In short, it runs like this:
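Plated mouse neuroblastoma N2a cells received titrated compounds for 16 h in complete medium. Caspase activity was then detected with a peptide-aminoluciferin luminescent reagent.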

Experiment [7] in a line: Cellular Toxicity (caspase-3) NIH 3T3 (AID 666).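 Also: caspase signal read after 16 h compound exposure.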 Also: potency is read from the fitted curve at half-maximal effect.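 As to caspase-3 activation: 0% = DMSO basal and 100% = 100 µM tamoxifen stimulation.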 The following applies: NIH 3T3 caspase-3 activation, apoptosis/toxicity; series mostly up to 92.2 µM. In short, it runs like this: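 Concentration-response qHTS in NIH 3T3 mouse fibroblasts scores caspase-3/7 activation as rising luminescence after 16 hr compound exposure. Signals are scaled between DMSO-only and 100 uM tamoxifen.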

Experiment [8] in a line: Cell Viability - LYMP2-001 (AID 921).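 Also: 0% = DMSO only and full inhibition = tetraoctylammonium bromide control wells; nearly all actives have a fitted effect of over 70% in size.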 The conditions noted are these: LYMP2-001 lymphoblastoid cell viability; series mostly up to 92.2 µM. In short, it runs like this: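 Cellular ATP loss read by luciferase luminescence after 24 h compound exposure at 37 C in complete medium. LYMP2-001 lymphoblastoid cells, 2500/well; qHTS concentration-response data fitted with Hill equation for AC50.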

A short description of experiment [9]: MultiTox-Fluor Cytotoxicity Assay - LYMP1-001 - Dead Cells (AID 946). The following applies: LYMP1-001 lymphoblastoid cells, dead-cell protease fluorescence; series mostly up to 92.2 µM. In short, it runs like this: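 Seed 2500 LYMP1-001 cells/well, incubate 5 hr at 37 C; add compound, 16 hr at 37 C; add MultiTox-Fluor reagent, 60 min RT; read dead-cell fluorescence Ex/Em=485/520. Normalize to DMSO and 15 uM tetraoctylammonium bromide.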

Experiment [10] in a line: MultiTox-Fluor Cytotoxicity Assay - LYMP1-002 - Live Cells (AID 955).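 Also: cells exposed to compound for 16 hours; % is scaled to controls: 0 for no effect and ±100 for the full control effect.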 The conditions noted are these: LYMP1-002 lymphoblastoid live-cell protease fluorescence viability; series mostly up to 46.1 µM. In short, it runs like this:
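Cytotoxicity in the human lymphoblastoid line LYMP1-002 is measured as loss of live-cell protease activity after 16 h treatment in complete culture medium. AC50 is derived from Hill-equation fits of qHTS concentration-response data.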

Experiment [11] can be described thus: MultiTox-Fluor Cytotoxicity Assay - LYMP1-003 - Dead Cells (AID 961). Also: nearly all actives have a fitted effect of over 70% in size. The following applies: LYMP1-003 lymphoblastoid cells, dead-cell protease fluorescence; series mostly up to 92.2 µM. In short, it runs like this: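 LYMP1-003 lymphoblastoid, 2500 cells/well, 5 hr settle then 16 hr cpd at 37 C; MultiTox-Fluor reagent 60 min RT; Ex/Em 485/520 dead-cell signal; norm. DMSO = 0%, 15 uM tetraoctylammonium bromide = 100%; Hill AC50.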

Experiment [12] is described as follows: MultiTox-Fluor Cytotoxicity Assay - LYMP1-003 - Live Cells (AID 962).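 Also: cells exposed to compound for 16 hours at 37 °C; 0% = DMSO only and full loss = 92 µM tetraoctylammonium bromide; cytotoxic hits lower the live-cell protease signal.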 The conditions noted are these: LYMP1-003 lymphoblastoid cells, MultiTox-Fluor live-cell protease fluorescence; series mostly up to 92.2 µM. In short, it runs like this:
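Cells plated at 2500 per well and incubated 5 hr; compounds added and incubated 16 hr at 37 C; MultiTox-Fluor reagent added for 60 min at room temperature; fluorescence of liberated AFC measured at 405/510 nm.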

Experiment [13] can be described thus: Cell Viability - LYMP2-021 (AID 974).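 Also: compound exposure lasts 24 hours at 37 °C; % is scaled to controls: 0 for no effect and ±100 for the full control effect; nearly all actives have a fitted effect of over 55% in size.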 The following applies: LYMP2-021 lymphoblastoid cells viability; series mostly up to 92.2 µM. The essentials: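 Concentration-response cytotoxicity in a human lymphoblastoid line: 24 hr treatment at 37 C in complete culture medium, tetraoctylammonium bromide as positive control, luminescent ATP quantitation as viability measure.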

The nature of experiment [14]: Cell Viability - LYMP2-025 (AID 976).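 Also: plate controls were DMSO only for no effect and tetraoctylammonium bromide control for full effect.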 The conditions noted are these: LYMP2-025 lymphoblastoid cell viability; series mostly up to 92.2 µM. In short, it runs like this:
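In qHTS format, LYMP2-025 lymphoblastoid cells in complete culture medium received compound for 24 hr; ATP-based CellTiter-Glo signal gave viability, with AC50 derived by Hill equation.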

A short description of experiment [15]: Cell Viability - LYMP2-006 (AID 978). Also: % is scaled to controls: 0 for no effect and ±100 for the full control effect; nearly all actives have a fitted effect of over 60% in size. The following applies: LYMP2-006 lymphoblastoid cell viability, qHTS; series mostly up to 92.2 µM. In short, it runs like this: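 Potency values are Hill-fit AC50s for decreases in intracellular ATP (CellTiter-Glo luminescence). LYMP2-006 lymphoblastoid cells, 2500 per well, were exposed to compound in complete culture medium for 24 hr at 37 C.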

A short description of experiment [16]: Cell Viability - LYMP1-002 - Assay at 24 hr (AID 993). Also: % is scaled to controls: 0 for no effect and ±100 for the full control effect. The conditions noted are these: LYMP1-002 lymphoblastoid cells viability; series mostly up to 92.2 µM. In short, it runs like this: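 qHTS, LYMP1-002 lymphoblastoid, 24 h cpd, 37 C, CellTiter-Glo ATP luminescence; AC50 via Hill eq.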
Experiment [17] is described as follows: Cell Viability - LYMP1-002 - Assay at 40 hr (AID 994).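 Also: 0% = DMSO only and full inhibition = 92 µM tetraoctylammonium bromide; nearly all actives have a fitted effect of over 60% in size.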 The following applies: LYMP1-002 lymphoblastoid cell viability; series mostly up to 92.2 µM. In short, it runs like this:
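Viability in the human lymphoblastoid line was measured as intracellular ATP via CellTiter-Glo after 40 hr compound exposure. Tetraoctylammonium bromide served as positive control.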

The nature of experiment [18]: qHTS Assay for Identification of Small Molecule Inducers of Hypoxia Response (AID 2120; active = well fitted curve in the direction sought with a large enough effect in the signal ratio, with a control signal flat, not every such curve was filed as active; the % refers to the signal ratio; also: 0% is about no effect). The conditions noted are these: hypoxia response reporter cells, beta-lactamase ratio readout; series mostly up to 104 µM. The essentials:
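Induction of beta-lactamase reporter activity was measured in CellSensor HRE-bla ME-180 cells after 17 h compound treatment at 37 degrees C, using CCF4 substrate and the 460nm/530nm emission ratio to derive AC50 values.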

Experiment [19] can be described thus: qHTS assay for cell viability of the p53RE-bla HCT-116 cell line (AID 743292). Also: % is scaled to controls: 0 for no effect and ±100 for the full control effect; nearly all actives have a fitted effect of over 55% in size. The conditions noted are these: p53RE-bla HCT-116 viability, ATP luminescence, 16 h; series mostly up to 95 µM. The essentials:
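Intracellular ATP of p53RE-bla HCT-116 cells measured by luciferase luminescence following 16 h compound incubation at 37 C; DMSO-only wells served as vehicle controls.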

Experiment [20] deals with Peroxisome proliferator-activated receptor alpha (Homo sapiens) (UniProt Q07869). The experiment in a line: qHTS assay for small molecule agonists of the peroxisome proliferator-activated receptor alpha (PPARalpha) signaling pathway (AID 651778). Also: % of control where 0% means no effect. The conditions noted are these: PathHunter PPARalpha complementation, chemiluminescence, 6 h; hits give high values. In short, it runs like this:
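Chemiluminescence from complemented enzyme reported PPARalpha activation in cells after 6 hr of compound treatment at 37 C. The detection reagent was incubated for 60 min at room temperature, and compounds were scored as agonists.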

Peroxisome proliferator-activated receptor alpha (Homo sapiens), sequence (Q07869 whole entry, looked up): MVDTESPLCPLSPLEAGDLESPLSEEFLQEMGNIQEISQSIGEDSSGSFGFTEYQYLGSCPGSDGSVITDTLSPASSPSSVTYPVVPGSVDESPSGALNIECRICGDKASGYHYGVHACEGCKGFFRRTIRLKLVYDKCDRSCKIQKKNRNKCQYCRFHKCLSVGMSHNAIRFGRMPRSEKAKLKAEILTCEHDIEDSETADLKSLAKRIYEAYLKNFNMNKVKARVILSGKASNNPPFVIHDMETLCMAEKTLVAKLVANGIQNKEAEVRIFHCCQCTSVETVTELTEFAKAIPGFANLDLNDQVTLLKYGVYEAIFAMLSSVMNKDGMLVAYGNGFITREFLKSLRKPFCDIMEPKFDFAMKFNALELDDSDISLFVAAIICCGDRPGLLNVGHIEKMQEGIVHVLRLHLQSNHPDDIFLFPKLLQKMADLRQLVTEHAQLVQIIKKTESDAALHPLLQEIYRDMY

Regarding `Oc1c(Cl)c(Cl)cc(Cl)c1Cl`, the Potency in experiment [1] was above 92 µM. Further, the compound was called inactive in experiment [2], in [3], in [4], in [6], in experiment [9] and in [10]. In addition, the compound was called inactive in experiment [12]. Besides, the caspase-3 activation in experiment [5] was -2.19%. Moreover, the Potency result in experiment [7], in [8], in experiment [11], in experiment [13], in experiment [14] and in [15] was “inactive” in each case. Moreover, the Potency entry in experiment [16], in experiment [17], in experiment [18] and in experiment [19] was “inactive” in each case.
Turning to `O=[N+]([O-])c1cc(Cl)c(Cl)c(Cl)c1`, the Potency in experiment [1] is above 92 µM; in experiment [7], 25.1 µM (active). For the same compound, the compound was classed as inactive in experiment [2], in experiment [3], in [4], in experiment [6], in experiment [9] and in experiment [10]. Further, the outcome in [12] was inactive. The caspase-3 activation in experiment [5] was 2.74%. Moreover, the Potency result in experiment [8], in experiment [11], in experiment [13], in [14], in experiment [15] and in experiment [16] was “inactive” in each case. Also, the Potency entry in [17], in [18] and in experiment [19] was “inactive” throughout. For the same compound, the max response in [20] was -4.23%.
With `Nc1ncc([N+](=O)[O-])s1`, the Potency in [1] is above 92 µM. In addition, the compound was called inactive in [2], in experiment [3], in [4], in experiment [6], in experiment [9] and in experiment [10]. In addition, the compound was called inactive in experiment [12]. For the same compound, the caspase-3 activation in experiment [5] is -1.64%. Besides, the Potency entry in [7], in experiment [8], in experiment [11], in [13], in experiment [14] and in experiment [15] was “inactive” in each case. The Potency result in experiment [16], in experiment [17], in [18] and in experiment [19] was “inactive” throughout. In addition, the max response in experiment [20] is 7.02%.
Take `Cc1cc(N=Nc2ccccc2C)ccc1N`: the Potency in experiment [1] is above 92 µM. Moreover, the compound was classed as inactive in [2], in [3], in experiment [4], in experiment [6], in [9] and in [10]. Moreover, the compound was classed as inactive in [12]. Besides, in experiment [5], the caspase-3 activation is -5.62%. The Potency result in experiment [7], in [8], in experiment [11], in [13], in experiment [14] and in experiment [15] was “inactive” in each case. Moreover, the Potency entry in experiment [16], in experiment [17], in experiment [18] and in experiment [19] was “inactive” in each case. The max response in [20] is -6.65% and -1.39%.
